For eight compounds, growth results are on record in PubChem BioAssay (NCI).

About 83,000 compounds went through this panel and 20% of them were active in at least one assay; those are over-represented in the sample as a whole.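 How to read the values: 0–100, growth inhibition (40 = 60% inhibited); 0, no net growth; -100 to 0, cell death (-40 = 40% of starting cells died; -100 = all dead).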 Values without a mark were called inactive. Calls of active or inactive are those of the source. The calls were made as follows: active = growth percent below 10; inactive = the rest.

Some test systems named below: K-562 leukemia; MALME-3M melanoma; MDA-MB-231 breast; RXF 393 renal; SF-268 CNS; SF-295 CNS; SF-539 CNS; UACC-257 melanoma; M14 melanoma; HCT-15 colon; HT29 colon; SNB-75 CNS; SNB-19 CNS; U251 CNS; PC-3 prostate; SK-MEL-5 melanoma; UACC-62 melanoma; LOX IMVI melanoma; SK-MEL-28 melanoma; SK-MEL-2 melanoma.
Common to all, as to experiment: NCI-60 one-dose screen, 48 h (100 = growth as untreated, 0 = no growth, -100 = all killed)
Details in all cases: 10 µM

With `CN(C)c1ccc(-c2cc(-c3cccc(NS(C)(=O)=O)c3)nc(N)c2C#N)cc1`, the growth is 10.9% in the assay on K-562 leukemia; -7.09% (active) in the assay on MALME-3M melanoma; -8.96% (active) in the assay with MDA-MB-231 breast; 20.3% with RXF 393 renal; 20.8% in the assay on SF-268 CNS; 0.228% (active) with SF-295 CNS. In addition, the growth in the assay on SF-539 CNS is 3.52% (active); with UACC-257 melanoma, 80.4%; in the assay with M14 melanoma it was 11.6%; in the assay on HCT-15 colon, 24%; with HT29 colon, 8.8% (active); in the assay on SNB-75 CNS, -2.46% (active). Further, the growth in the assay on SNB-19 CNS is 43.3%; in the assay on U251 CNS it was 20.3%; in the assay on PC-3 prostate, 10.4%; with SK-MEL-5 melanoma, 4.17% (active); with UACC-62 melanoma, 47.4%; with LOX IMVI melanoma, 23.7%. Also, the growth with SK-MEL-28 melanoma was 69%; with SK-MEL-2 melanoma it was 57.2%.
Regarding `Fc1cc(C(F)(F)F)ccc1-c1cncnc1NC1CCCCCC1`, the growth was 91.3% in the assay with K-562 leukemia; 118% in the assay with MALME-3M melanoma; 91% with MDA-MB-231 breast; 88.5% with RXF 393 renal; 115% in the assay on SF-268 CNS; 94.5% in the assay with SF-295 CNS. The growth with SF-539 CNS was 94.8%; with UACC-257 melanoma, 93.9%; in the assay on M14 melanoma it was 105%; with HCT-15 colon it was 95.6%; in the assay with HT29 colon, 110%; in the assay on SNB-75 CNS, 80.3%. Moreover, the growth is 94.2% in the assay with SNB-19 CNS; 79.9% in the assay on U251 CNS; 87.1% with PC-3 prostate; 92.2% with SK-MEL-5 melanoma; 78.9% with UACC-62 melanoma; 98.3% with LOX IMVI melanoma. For the same compound, the growth was 111% with SK-MEL-28 melanoma and 98.8% in the assay on SK-MEL-2 melanoma.
For the compound `CSc1nn(-c2ccccc2)c2ncnc(Oc3ccc(C)cc3)c12`, the growth in the assay with K-562 leukemia was 88.9%; with MALME-3M melanoma, 91.6%; with MDA-MB-231 breast it was 66.9%; in the assay on RXF 393 renal it was 68.9%; in the assay with SF-268 CNS, 90.7%; in the assay with SF-295 CNS it was 93.1%. In addition, the growth with SF-539 CNS is 94.5%; with UACC-257 melanoma, 93%; in the assay on M14 melanoma, 90.5%; in the assay on HCT-15 colon, 93.5%; with HT29 colon, 99.3%; in the assay on SNB-75 CNS, 75.1%. For the same compound, the growth was 102% with SNB-19 CNS; 91.2% in the assay on U251 CNS; 82.5% with PC-3 prostate; 94.5% with SK-MEL-5 melanoma; 99.6% in the assay with UACC-62 melanoma; 95% with LOX IMVI melanoma. The figures for the growth in the assay with SK-MEL-28 melanoma and in the assay on SK-MEL-2 melanoma were 99.5% and 75.3%, respectively.
In the case of `CN(C)c1ccc(Cc2ccc(N(C)C)cc2Cl)c(Cl)c1`, the growth was 90.2% with K-562 leukemia; 91.9% with MALME-3M melanoma; 109% in the assay with MDA-MB-231 breast; 93.2% in the assay on RXF 393 renal; 103% in the assay on SF-268 CNS; 116% in the assay with SF-295 CNS. Further, the growth with SF-539 CNS is 108%; in the assay on UACC-257 melanoma, 110%; in the assay with M14 melanoma, 107%; in the assay with HCT-15 colon, 101%; in the assay on HT29 colon, 102%; in the assay with SNB-75 CNS it was 77.7%. Besides, the growth was 102% with SNB-19 CNS; 110% with U251 CNS; 86.8% with PC-3 prostate; 91.9% with SK-MEL-5 melanoma; 88.6% in the assay with UACC-62 melanoma; 96% with LOX IMVI melanoma. For the same compound, the growth was 105% in the assay with SK-MEL-28 melanoma and 113% in the assay with SK-MEL-2 melanoma.
Consider `C#Cc1ccc(-n2c(/C=C/c3cc(OC)cc(OC)c3)nc3ncccc3c2=O)cc1`, for which the growth with K-562 leukemia was 75.3%; in the assay on MALME-3M melanoma, 83.2%; in the assay with MDA-MB-231 breast it was 53.5%; in the assay with RXF 393 renal it was 64.8%; in the assay on SF-268 CNS, 65.3%; with SF-295 CNS, 75.7%. Besides, the growth was 87.8% in the assay with SF-539 CNS; 66.3% in the assay on UACC-257 melanoma; 81.2% in the assay with M14 melanoma; 82.8% in the assay on HCT-15 colon; 100% with HT29 colon; 55% in the assay on SNB-75 CNS. Further, the growth in the assay on SNB-19 CNS is 98%; in the assay on U251 CNS, 72%; with PC-3 prostate, 68.5%; in the assay on SK-MEL-5 melanoma, 60.7%; with UACC-62 melanoma, 85.8%; in the assay on LOX IMVI melanoma it was 76.2%. Moreover, the growth with SK-MEL-28 melanoma is 96.7%; with SK-MEL-2 melanoma, 53.7%.
On to `CN(C)CCCn1c(=O)c2ccccc2c2cnc3[nH]ccc3c21`, for which the growth in the assay on K-562 leukemia is -10.9% (active); in the assay on MALME-3M melanoma, -25.1% (active); with MDA-MB-231 breast, -11.2% (active); in the assay with RXF 393 renal it was 5.57% (active); with SF-268 CNS it was 21.1%; in the assay on SF-295 CNS, 12.4%. For the same compound, the growth in the assay with SF-539 CNS was 30.3%; with UACC-257 melanoma, -20.6% (active); with M14 melanoma, -6.79% (active); with HCT-15 colon, 10.5%; in the assay with HT29 colon it was -9.52% (active); with SNB-75 CNS it was 26.5%. The growth in the assay with SNB-19 CNS was 13.6%; in the assay on U251 CNS it was 8.32% (active); in the assay with PC-3 prostate, -9.22% (active); in the assay on SK-MEL-5 melanoma, 10.3%; with UACC-62 melanoma, -20.2% (active); in the assay on LOX IMVI melanoma, 1.3% (active). The growth is 21.1% with SK-MEL-28 melanoma and -8.38% (active) in the assay on SK-MEL-2 melanoma.
As for `CC(C)(C)c1cc(Br)cc(C(C)(C)C)c1O`, the growth with K-562 leukemia is 101%; in the assay with MALME-3M melanoma, 103%; with MDA-MB-231 breast, 116%; in the assay on RXF 393 renal, 101%; with SF-268 CNS, 113%; in the assay on SF-295 CNS it was 97.8%. Moreover, the growth with SF-539 CNS was 104%; with UACC-257 melanoma, 104%; in the assay on M14 melanoma, 115%; in the assay on HCT-15 colon, 105%; with HT29 colon, 113%; with SNB-75 CNS, 95.7%. Moreover, the growth with SNB-19 CNS was 104%; in the assay with U251 CNS, 99.8%; in the assay with PC-3 prostate it was 94.4%; with SK-MEL-5 melanoma, 102%; with UACC-62 melanoma, 99.3%; with LOX IMVI melanoma, 99.1%. Further, the growth in the assay on SK-MEL-28 melanoma was 112%; with SK-MEL-2 melanoma it was 118%.
Take `O=c1[nH]c(-c2ccc(Cl)cc2)nc2sc3c(c12)CCCC3`: the growth with K-562 leukemia is 69.5%; with MALME-3M melanoma it was 108%; in the assay on MDA-MB-231 breast, 97.8%; with RXF 393 renal, 89.1%; in the assay with SF-268 CNS it was 50.7%; in the assay with SF-295 CNS, 32.9%. Also, the growth in the assay with SF-539 CNS is 72.1%; with UACC-257 melanoma, 103%; with M14 melanoma it was 68.2%; in the assay with HCT-15 colon, 81.1%; in the assay with HT29 colon, 106%; with SNB-75 CNS, 57.9%. Besides, the growth was 76.6% in the assay on SNB-19 CNS; 54.3% with U251 CNS; 93.2% in the assay on PC-3 prostate; 75.9% in the assay on SK-MEL-5 melanoma; 55.8% with UACC-62 melanoma; 48.9% in the assay on LOX IMVI melanoma. Moreover, the results for the growth in the assay with SK-MEL-28 melanoma and in the assay with SK-MEL-2 melanoma were 107% and 102%, respectively.
